Bioassay records: PubChem BioAssay, several laboratories
An excerpt weighted towards active compounds, which were near 1.4% of everything screened.
LEDGF integ inh: blocks HIV-1 LEDGF/p75-dependent DNA integration; TR-FRET IN-LEDGF/p75 DNA integration, Eu/Cy5; inhibition, % at 3.7 µM; 370,000 tested, 0.64% active; AID 743269;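 active means inhibition above the screen-wide mean plus 3 SD, cut at about 13% in these data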;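 further: signal is the Cy5 over europium emission ratio at 671 and 618 nm; 0% = plate median of compound wells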
CASP6 VEID inh: inhibitors of human caspase-6; purified caspase-6, Z-VEID-R110 cleavage fluorescence; inhibition, % at 12.5 µM; 350,000 tested, 0.53% active; AID 686996;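 active means mean inhibition across replicates at least about 35%, with every replicate also reaching that limit, limit read from the data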;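 further: 0% = median of neutral control wells and 100% = no fluorescence left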
MBD2 inh: MBD2-methylated oligo binding inhibition | TR-FRET, MBD2 binding to methylated oligonucleotide | inhibition, % at 4.4 µM | 370,000 tested, 0.31% active; in the data active means inhibition above about 13%
Target sequence (Q9UBB5 whole entry, looked up): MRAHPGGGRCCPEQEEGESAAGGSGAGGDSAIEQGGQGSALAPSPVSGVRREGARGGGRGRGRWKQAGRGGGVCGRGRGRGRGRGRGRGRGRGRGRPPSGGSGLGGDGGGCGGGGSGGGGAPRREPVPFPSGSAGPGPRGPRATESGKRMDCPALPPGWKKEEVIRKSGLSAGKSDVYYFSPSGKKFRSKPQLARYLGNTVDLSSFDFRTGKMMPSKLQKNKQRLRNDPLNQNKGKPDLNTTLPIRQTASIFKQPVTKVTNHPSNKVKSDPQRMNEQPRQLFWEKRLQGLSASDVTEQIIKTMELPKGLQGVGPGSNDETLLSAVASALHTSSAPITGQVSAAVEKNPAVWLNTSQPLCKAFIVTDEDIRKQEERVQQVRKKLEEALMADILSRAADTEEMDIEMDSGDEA
UHRF1 MBD2 ctr: UHRF1 methyl-DNA binding inhibition | Q96T88 | UHRF1 binding to methylated oligo, TR-FRET | inhibition, % at 4.4 µM | 370,000 tested, 0.75% active; in the data active means inhibition above about 21%;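 further: UHRF1 SRA domain binding a hemimethylated CpG hairpin DNA probe; 0% = median of test compound wells and 100% = reference inhibitor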
IN multimer act: activates HIV-1 integrase multimerization in LEDGF counter-screen | TR-FRET HIV-1 integrase multimerization, biochemical | activation, % at 7.7 µM | shares compounds with LEDGF integ inh | 2,000 tested, 17% active | AID 1053131; in the data active means activation above about 8.9%
TR-FRET interf: counter-screen for LEDGF/p75 integration inhibitors: TR-FRET optical interference | inhibition, % at 7.7 µM | shares compounds with LEDGF integ inh | TR-FRET optical interference counterscreen, HIV-1 IN multimerization | 2,000 tested, under 10 active;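 active means inhibition above the mean over all tested compounds plus 3 SD, which no compound reached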;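 further: 0% = integrase with antibodies and DMSO and 100% = antibodies without integrase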
IN-LEDGF confirm: LEDGF/p75-dependent HIV-1 integration inhibition, confirmation | shares compounds with LEDGF integ inh | TR-FRET LEDGF/p75-dependent HIV-1 integration, biochemical | inhibition, % at 3.7 µM | 2,000 tested, 36% active | AID 1053136; in the data active means inhibition above about 14%
* hit, by the source's call; . = not tested or not shown.

SMILES	LEDGF integ inh	CASP6 VEID inh	MBD2 inh	UHRF1 MBD2 ctr	IN multimer act	TR-FRET interf	IN-LEDGF confirm
Cc1cc(C(=O)Nc2ccc3c(c2)C(=O)N(C)[C@@H]2CC[C@@H](CC(=O)N[C@@H](C)c4ccccc4)O[C@@H]2CO3)no1	.	0	.	.	.	.	.
O=C(CSc1nnc(Cc2cccs2)n1C1CCCCC1)N1CCCc2ccccc21	14*	.	-4	-2	1	-3	3
O=S(=O)(N[C@@H]1CC[C@H](CCn2cc(-c3cccc(F)c3)nn2)O[C@@H]1CO)c1ccccc1	.	0	.	.	.	.	.
COc1ccc(/C=N\NC(=O)c2cc(O)c(O)c(O)c2)cc1CN1CCN(c2ccc(F)cc2)CC1	20*	.	-1	11	37*	-188	38*
CCCn1c(NC(=O)c2ccc(C)cc2)nc2ccccc21	19*	.	5	1	-2	10	22*
CCOC(=O)c1c(N)sc(=S)c2c1CCC2	34*	.	4	16	1	-3	32*
Nc1ccccc1C(=O)/C=C/c1ccc2c(c1)OCO2	0	1	2	-4	.	.	.
C[C@@H]1CN([C@@H](C)CO)C(=O)c2cc(NC(=O)Cn3cnnn3)ccc2O[C@@H]1CN(C)Cc1ccc(C(=O)O)cc1	.	5	.	.	.	.	.
O=C(C[C@@H]1CC[C@H]2[C@@H](COC[C@H](O)CN2C(=O)C2CC2)O1)NCc1ccccc1Cl	.	0	.	.	.	.	.
CN1C(C(=O)NCc2cccc(C(F)(F)F)c2)CC2Cn3c(nc4ccccc43)C21 (configuration not stated)	15*	-3	2	-2	0	-1	-13
O=[N+]([O-])c1ccc(N/N=C/c2ccc(O)c(O)c2O)c(S(=O)(=O)N2CCOCC2)c1	50*	8	-9	-2	3	-17	36*
O=C1c2ccccc2C(=O)c2c1cccc2N1CCCC1	30*	5	-4	12	3	-11	2
COc1cccc(C(=O)N/N=C(\C)c2ccc(NC(=O)Cc3ccccc3)cc2)c1OC	-1	3	5	2	.	.	.
Cc1ccccc1OCC(=O)OCC(=O)Nc1cc(C(F)(F)F)ccc1N1CCOCC1	17*	1	-9	-1	-1	3	-6
COC(=O)c1cc(C)nc2c1C(=O)C(=O)C=C2N1CCOCC1	38*	83*	5	12	1	-4	78*
CC(=O)N1CCN(c2ccc(NCc3cccc(C)c3)cc2)CC1	14*	4	0	-3	3	-17	-2
C[C@H](NC(=O)C[C@H]1C=C[C@@H](NC(=O)Nc2ccc3c(c2)OCO3)[C@@H](CO)O1)c1ccccc1	.	-2	.	.	.	.	.
COc1ccccc1N(CC(=O)NCc1ccco1)S(=O)(=O)c1ccc(C)cc1	23*	50*	8	29*	5	-17	28*
Cc1c(C)c2c(C)nn(-c3ccccc3)c2[nH]c1=O	-2	.	0	1	.	.	.
Cc1ccc(S(=O)(=O)Nc2ccc3c(c2)CC(=O)N([C@@H](C)CO)C[C@H](C)[C@H](CN(C)C(=O)NC2CCCCC2)O3)cc1	.	-1	.	.	.	.	.
O=C([C@H]1[C@H](CO)[C@H]2Cn3c(cccc3=O)[C@@H]1N2)N1CCc2ccccc2C1	.	-2	.	.	.	.	.
Cc1c(C(=O)NCCN2CCOCC2)oc2ccc(Br)cc12	18*	-3	1	-1	0	0	9
O=C(Nc1nc(-c2ccccc2)c(-c2ccccc2)o1)c1ccc(F)cc1	26*	.	0	1	0	0	18*
CCOC(=O)c1c(NC(=O)CSc2nnc(CNC(=O)c3ccco3)n2C)sc2c1CCC2	60*	11	-5	4	-1	3	-3
O=C(N[C@@H]1CC[C@H](CCNS(=O)(=O)c2ccc(F)cc2)O[C@@H]1CO)c1cccc(F)c1	.	-4	.	.	.	.	.
SMILES	LEDGF integ inh	CASP6 VEID inh	MBD2 inh	UHRF1 MBD2 ctr	IN multimer act	TR-FRET interf	IN-LEDGF confirm
Cc1ccc2nc(-c3ccccc3)cn2c1	3	.	1	4	.	.	.
COc1ccc(N(C)C(=O)Nc2ccc3nsnc3c2)cc1	56*	6	-3	4	-3	10	5
c1ccc(-c2nnc(-c3ccco3)o2)cc1	2	.	-1	-4	.	.	.
CCn1c(SCC(=O)N2CCCCC2)nnc1-c1ccc(S(=O)(=O)N2CCN(C)CC2)cc1	-3	.	-7	0	.	.	.
O=C(O)c1cccc2cccc(-c3c4ccc(=O)c(O)c-4oc4c(O)c(O)ccc34)c12	90*	99*	67*	92*	71*	-356	93*
Cc1nc(C(=O)N2CCCC(N3CCN(c4ccccc4C)CC3)C2)cs1 (configuration not stated)	-2	-7	1	0	.	.	.
C[C@@H]1CN([C@@H](C)CO)C(=O)Cc2cc(NS(C)(=O)=O)ccc2O[C@H]1CN(C)S(=O)(=O)c1ccccc1	.	1	.	.	.	.	.
C[C@@H]1CN([C@@H](C)CO)C(=O)Cc2cc(NC(=O)Nc3ccc(C(F)(F)F)cc3)ccc2O[C@H]1CN(C)CC1CC1	.	-9	.	.	.	.	.
CCc1ccc(Nc2n[n+](C)c(-c3ccncc3)s2)cc1	42*	0	-2	-2	0	2	-6
NC(=O)NCC#Cc1ccc2c(c1)[C@]1(C(=O)N2)[C@H](c2ccccc2OCCO)N2[C@H](c3ccccc3)[C@H](c3ccccc3)OC(=O)[C@H]2[C@@H]1C(=O)O	.	1	.	.	.	.	.
Nc1nc(COC(=O)C2CC(=O)N(Cc3ccccc3Cl)C2)nc(Nc2ccccc2)n1 (configuration not stated)	18*	5	-2	0	0	-1	-5
COc1cc(NCc2ccccc2)c2ncn(C(C)C)c2c1	3	1	0	0	.	.	.
CCOC(=O)c1c(-c2ccccc2)csc1N1C(=O)Nc2ccccc2N1O	4	2	0	1	.	.	.
Cc1nc2ccccc2c(=O)n1/N=C/c1ccccc1O	1	-3	0	0	.	.	.
C[C@@H]1CN([C@@H](C)CO)C(=O)c2cc(C#CC3CCCCC3)cnc2O[C@H]1CN(C)C(=O)c1ccncc1	.	-3	.	.	.	.	.
c1coc(-c2ccnc3nc(-n4cccc4)nn23)c1	17*	6	6	-6	1	-5	8
CC(C)CC#Cc1ccc([C@H]2[C@@H](CO)N3CCCCN(S(=O)(=O)Cc4ccccc4)C[C@H]23)cc1	.	0	.	.	.	.	.
O=C(Cn1nc(-c2ccccc2Cl)ccc1=O)Nc1ccc(Br)cc1	-1	0	1	-2	.	.	.
CC(=O)c1ccc(Sc2ccccc2N)c([N+](=O)[O-])c1	0	1	-1	-2	.	.	.
CCN(CC)C(=O)[C@H]1C[C@H](CC(=O)NCCc2ccccn2)C(=O)N2CCc3c([nH]c4cc(-c5ccco5)ccc34)[C@]12C	65*	-5	-3	0	0	-1	-5
C#CCOCCOCCOCCNc1nc(N2CCOCC2)nc(N2CCN(C(=O)[C@H](CCC(=O)O)n3cc(C(N)[C@H](C)CC)nn3)CC2)n1 (some centres not stated)	-5	2	1	2	.	.	.
